Measured values as given in PubChem BioAssay (Tox21).
Several values for one entry are separate records, joined by “and”; a condition that tells them apart may be missing. Equal values may be shown once. Inconclusive results are not listed. Activity calls are given as the source filed them. Unless noted, calls follow the shape of the dose curve; as a rule, active = well fitted curve in the direction sought with a large enough effect in the repeat runs; inconclusive = weak or mixed curves; inactive = no such curve, though single readings can be large; an effect the other way counts as inactive or inconclusive.

How the values were obtained:
[1] = qHTS assay to identify small molecule agonists of the hypoxia (HIF-1) signaling pathway - cell viability counter screen (AID 1224844; calls by dose curve; also: nearly all actives have a fitted effect of over 50% in size; also: potency is read from the fitted curve at half-maximal effect)
How it was run: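 Viability counter screen: HRE-bla ME-180 cells plated 5 hrs before compound addition, treated 17 hrs at 37C and 5% CO2, then CellTiter-Glo added after the FRET reporter read; luminescence after 30 min.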

[2] = qHTS assay to identify small molecule agonists of the hypoxia (HIF-1) signaling pathway (AID 1224846; active = well fitted activation curve with a large enough effect in the signal ratio in the repeat runs, not every such curve was filed as active; the % refers to the signal ratio)
How it was run: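 Agonist mode reporter screen. ME-180 cells stably expressing bla under HRE control received test compounds in DMSO for 17 hrs (37C, 5% CO2), and beta-lactamase activity was then detected with the CCF4-AM FRET substrate.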

[3] = qHTS RealTime-Glo MT Cell Viability Assay in HepG2 cells - 24 hour (AID 1224867); also: nearly all actives have a fitted effect of over 50% in size; also: potency is read from the fitted curve at half-maximal effect
How it was run: (§1)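 qHTS, HepG2, 600 cells/well, RealTime-Glo (NanoLuc + prosubstrate) added with cells; 5 h preincubation; DMSO compound addition; 37 C; luminescence at 0/8/16/24/32/40 h.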

[4] = qHTS RealTime-Glo MT Cell Viability Assay in HEK293 cells - 32 hour (AID 1224868); also: nearly all actives have a fitted effect of over 50% in size; also: potency is read from the fitted curve at half-maximal effect
How it was run: (§2)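 Assay medium contained NanoLuc luciferase plus cell-permeant prosubstrate, added with HEK293 cells at 600 cells/well. After 5 h at 37 C/5% CO2 compounds were added; plates stayed at 37 C for 40 h with serial luminescence reads.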

[5] = A CellTox Green Cytotoxicity Assay to monitor cytotoxicity in HEK293 cells - 0 hour (AID 1224869); also: nearly all actives have a fitted effect of over 50% in size
How it was run: (§3)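 Dead-cell fluorescence measured kinetically: asymmetric cyanine dye, HEK293, 600 cells/well, 5 h settle, 23 nL cpd/DMSO, 37 C, reads 0–40 h every 8 h.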

[6] = qHTS RealTime-Glo MT Cell Viability Assay in HepG2 cells - 40 hour (AID 1224870); also: nearly all actives have a fitted effect of over 50% in size; also: potency is read from the fitted curve at half-maximal effect
How it was run: (§4)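 Real-time viability: cells seeded at 600 per well together with NanoLuc and cell-permeant prosubstrate, compounds added after 5 h incubation. Luminescence tracked at 0, 8, 16, 24, 32 and 40 h of exposure.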

[7] = A CellTox Green Cytotoxicity Assay to monitor cytotoxicity in HEK293 cells - 40 hour (AID 1224871); also: nearly all actives have a fitted effect of over 45% in size; also: potency is read from the fitted curve at half-maximal effect
How it was run: as §3

[8] = qHTS RealTime-Glo MT Cell Viability Assay in HEK293 cells - 16 hour (AID 1224872); also: nearly all actives have a fitted effect of over 50% in size; also: potency is read from the fitted curve at half-maximal effect
How it was run: as §2

[9] = qHTS RealTime-Glo MT Cell Viability Assay in HepG2 cells - 8 hour (AID 1224873); also: nearly all actives have a fitted effect of over 55% in size
How it was run: as §4

[10] = qHTS RealTime-Glo MT Cell Viability Assay in HEK293 cells - 40 hour (AID 1224874); details: RealTime-Glo luminescence; max response: stronger effect = lower value; also: nearly all actives have a fitted effect of over 50% in size; also: potency is read from the fitted curve at half-maximal effect
How it was run: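 600 HEK293 cells per well, dispensed already mixed with RealTime-Glo MT reagents. Compound dosing came 5 h later. The same wells were read for luminescence at 0, 8, 16, 24, 32 and 40 h of exposure at 37 C.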

[11] = A CellTox Green Cytotoxicity Assay to monitor cytotoxicity in HEK293 cells - 24 hour (AID 1224875); also: nearly all actives have a fitted effect of over 45% in size
How it was run: as §3

[12] = A CellTox Green Cytotoxicity Assay to monitor cytotoxicity in HepG2 cells - 16 hour (AID 1224876); also: nearly all actives have a fitted effect of over 45% in size; also: potency is read from the fitted curve at half-maximal effect
How it was run: (§5)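 First, HepG2 cells (600/well) mixed with reagent were plated; second, after 5 h at 37 C they received compounds via pintool; third, fluorescence was measured at 0 h through 40 h at 8 h intervals.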

[13] = qHTS RealTime-Glo MT Cell Viability Assay in HepG2 cells - 32 hour (AID 1224877); also: nearly all actives have a fitted effect of over 55% in size
How it was run: as §1

[14] = A CellTox Green Cytotoxicity Assay to monitor cytotoxicity in HepG2 cells - 24 hour (AID 1224878); also: nearly all actives have a fitted effect of over 45% in size; also: potency is read from the fitted curve at half-maximal effect
How it was run: as §5

[15] = A CellTox Green Cytotoxicity Assay to monitor cytotoxicity in HepG2 cells - 40 hour (AID 1224879); also: nearly all actives have a fitted effect of over 40% in size; also: potency is read from the fitted curve at half-maximal effect
How it was run: as §5

[16] = qHTS assay to identify small molecule agonists of H2AX (AID 1224845; active = well fitted activation curve with a large enough effect in the signal ratio in the repeat runs, not every such curve was filed as active; the % refers to the signal ratio)
How it was run: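 Phospho-H2AX Ser139 measured by HTRF (ex 320 nm; em 665 and 620 nm) after 24 hr antibody incubation. Compounds, 15 concentrations, 0.76% DMSO, were applied to CHO-K1 cells for 3hr at 37C before lysis.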

[17] = qHTS assay to identify small molecule agonists of H2AX - cell viability counter screen (AID 1224847; calls by dose curve; also: nearly all actives have a fitted effect of over 30% in size; also: potency is read from the fitted curve at half-maximal effect)
How it was run: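 CHO-K1 wt, 1000 cells/well, o/n 37C; cpds 15 conc, 3 h 37C, 0.76% DMSO; CellTiter-Glo, 30 min RT, luminescence.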

[18] = qHTS assay to identify small molecule antagonists of the estrogen related receptor (ERR) signaling pathway from Tox21 library (AID 1224848); also: nearly all actives have a fitted effect of over 50% in size; also: potency is read from the fitted curve at half-maximal effect
How it was run: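 ERR cell line, 2,000 cells/well. 6 h settle, then compound (DMSO) added; 18 h at 37 C; ONE-Glo luminescence after 30 min RT.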

[19] = qHTS assay to identify small molecule agonists of the estrogen related receptor (ERR) signaling pathway from Tox21 library (AID 1224849; calls by dose curve; also: nearly all actives have a fitted effect of over 15% in size); details: ERR reporter cell line, ONE-Glo luciferase, 18 h; at 92.4 µM (top of the series) unless noted
How it was run: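 Quantitative HTS in agonist format: NTP ERR cell line, compounds transferred in DMSO after 6 h plating, 18 h incubation at 37 C, ONE-Glo luminescence endpoint.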
% is scaled to controls: 0 for no effect and ±100 for the full control effect.

CCOc1ccc(C(C)(C)COCc2cccc(Oc3ccccc3)c2)cc1
inactive: Potency [1] | outcome [2] | Potency [3] | Potency [4] | Potency [5] | Potency [6] | Potency [7] | Potency [8] | Potency [9] | max response [10] 11.2% | Potency [11] | Potency [12] | Potency [13] | Potency [14]

O=S1(=O)OC(c2cc(Br)c(O)c(Br)c2)(c2cc(Br)c(O)c(Br)c2)c2ccccc21
active: Potency [1] 6.34 µM
inactive: outcome [2] | Potency [3] | Potency [4] | Potency [5] | Potency [6] | Potency [7] | Potency [8] | Potency [9] | max response [10] 11.5% | Potency [12] | Potency [13] | Potency [14] | Potency [15]

O=C(O)C(F)(F)C(F)(F)C(F)(F)C(F)(F)C(F)(F)C(F)(F)C(F)(F)C(F)(F)C(F)(F)C(F)(F)F
inactive: Potency [16] | outcome [2] | Potency [17] | Potency [18] | activity change, positive = activation [19] 8.05% | Potency [3] | Potency [4] | Potency [5] | Potency [7] | Potency [8] | max response [10] 13.9% | Potency [11]

CCOP(=S)(Oc1ccc([N+](=O)[O-])cc1)c1ccccc1 (stereo not given)
inactive: Potency [1] | outcome [2] | Potency [18] | Potency [3] | Potency [4] | Potency [5] | Potency [6] | Potency [7] | Potency [8] | Potency [9] | max response [10] 9.18% | Potency [11] | Potency [12] | Potency [13] | Potency [14] | Potency [15]
active: activity change, positive = activation [19] 24.4%

Cc1c(F)c(F)c(COC(=O)C2C(/C=C(\Cl)C(F)(F)F)C2(C)C)c(F)c1F (stereo not given)
inactive: outcome [2] | Potency [3] | Potency [4] | Potency [5] | Potency [6] | Potency [7] | Potency [8] | Potency [9] | max response [10] 6.54% | Potency [11] | Potency [12] | Potency [13] | Potency [14] | Potency [15]

COP(=S)(Oc1cc(Cl)c(Br)cc1Cl)c1ccccc1 (stereo not given)
inactive: Potency [16] | outcome [2] | activity change, positive = activation [19] -31.4% | Potency [3] | Potency [5] | Potency [6] | Potency [7] | Potency [9] | Potency [11] | Potency [13]

[CH3][Sn]([CH3])([Cl])[Cl]
active: Potency [18] 69.7 µM and 61.1 µM
inactive: activity change, positive = activation [19] -70.4% and -43.3% | Potency [3] | Potency [5] | Potency [6] | Potency [7] | Potency [9] | Potency [12] | Potency [13] | Potency [14]

O=NN1CCNCC1
inactive: Potency [16] | outcome [2] | Potency [3] | Potency [4] | Potency [5] | Potency [6] | Potency [7] | Potency [8] | Potency [9] | max response [10] 9.64% | Potency [11] | Potency [12] | Potency [13] | Potency [14]

CC1(C)CCC(Cc2ccc(Cl)cc2)C1(O)Cn1cncn1 (stereo not given)
inactive: Potency [16] | outcome [2] | activity change, positive = activation [19] -53.4% | Potency [3] | Potency [5] | Potency [6] | Potency [13]
active: Potency [17] 101 µM | Potency [18] 30.6 µM | Potency [4] 24.5 µM | Potency [8] 24.5 µM | Potency [10] 24.5 µM | Potency [12] 54.9 µM

C/C=C/C=O
inactive: Potency [16] | outcome [2] | Potency [17] | Potency [3] | Potency [4] | Potency [5] | Potency [6] | Potency [7] | Potency [8] | Potency [9] | max response [10] 5.18% | Potency [11] | Potency [12] | Potency [13] | Potency [14] | Potency [15]

II
active: Potency [17] 80 µM | Potency [3] 15.5 µM | Potency [6] 5.49 µM | Potency [7] 38.9 µM | Potency [12] 38.9 µM | Potency [14] 34.7 µM | Potency [15] 38.9 µM
inactive: Potency [16] | Potency [4] | Potency [5] | Potency [8] | max response [10] -3.85%

COc1c(C(C)(C)C)cc([N+](=O)[O-])c(C)c1[N+](=O)[O-]
inactive: Potency [1] | outcome [2] | Potency [17] | Potency [3] | Potency [4] | Potency [5] | Potency [6] | Potency [7] | Potency [8] | Potency [9] | max response [10] 1.56% | Potency [11] | Potency [12] | Potency [13] | Potency [14] | Potency [15]

CCOP(=S)(OCC)Oc1cc(Cl)c(Br)cc1Cl
inactive: Potency [1] | outcome [2] | Potency [3] | Potency [4] | Potency [5] | Potency [6] | Potency [7] | Potency [8] | Potency [9] | max response [10] -15.7% | Potency [11] | Potency [12] | Potency [13] | Potency [14] | Potency [15]

COc1nn(CSP(=S)(OC)OC)c(=O)s1
inactive: outcome [2] | Potency [3] | Potency [4] | Potency [5] | Potency [6] | Potency [7] | Potency [8] | Potency [9] | max response [10] -3.23% | Potency [11] | Potency [12] | Potency [13]

CCCCC(O)(Cn1cncn1)c1ccc(Cl)cc1Cl (stereo not given)
inactive: Potency [16] | outcome [2] | activity change, positive = activation [19] -59.1% | Potency [5]
active: Potency [17] 113 µM | Potency [18] 38.5 µM | Potency [4] 38.9 µM | Potency [7] 54.9 µM | Potency [8] 43.6 µM | Potency [10] 43.6 µM | Potency [14] 43.6 µM
